Our source for the outcome and AC50 values is PubChem BioAssay (EPA / NIEHS).

In general, AC50 refers to the concentration at which the activity in the assay is half-maximal.

Read-out in experiment [1]: urokinase plasminogen activator (uPA), PLAU (gene 5328)
Kind of experiment: BSK_KF3CT_uPA: BioMAP Diversity Plus: KF3CT Assay for urokinase plasminogen activator (uPA) Biomarker Activity (AID 2283075). The settings on record: primary human keratinocytes with fibroblasts; actives raise or lower the signal. In short, it runs like this: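 ELISA readout of uPA, analyzed for signal gain or loss relative to DMSO, from a human primary keratinocyte–foreskin fibroblast co-culture measured 24 h after chemical treatment.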

Read-out in experiment [2]: CD40, CD40 (gene 958)
Briefly: BSK_LPS_CD40: BioMAP Diversity Plus: LPS Assay for CD40 Biomarker Activity (AID 2283076). To be noted: primary human HUVEC with PBMC; actives raise or lower the signal. Put shortly:
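Primary human umbilical vein endothelial cells co-cultured with peripheral blood mononuclear cells, LPS-stimulated, were dosed with chemical and read 24 h later. CD40 levels were measured by ELISA and fitted bidirectionally against DMSO as negative control and baseline.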

Read-out in experiment [3]: E-selectin (Homo sapiens) (UniProt P16581)
Briefly: BSK_LPS_Eselectin: BioMAP Diversity Plus: LPS Assay for Eselectin Biomarker Activity (AID 2283077). The settings on record: primary human HUVEC with PBMC; actives raise or lower the signal. Put shortly:
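Human umbilical vein endothelial cells co-cultured with peripheral blood mononuclear cells under LPS stimulation; E-selectin measured by ELISA 24 h after chemical dosing. Activity fitted bidirectionally against DMSO as negative control and baseline.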

Read-out in experiment [4]: Interleukin-8 (IL8), CXCL8 (gene 3576)
Briefly: BSK_LPS_IL8: BioMAP Diversity Plus: LPS Assay for Interleukin-8 (IL8) Biomarker Activity (AID 2283078). The settings on record: primary human HUVEC with PBMC; actives raise or lower the signal. Put shortly:
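Human umbilical vein endothelial cells co-cultured with PBMC were stimulated with LPS; IL-8 levels were measured by ELISA 24 h after chemical dosing. Activity was fitted bidirectionally against DMSO as negative control and baseline.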

Experiment [5] in a line: BSK_LPS_SRB: Viability Assessment in the BioMAP Diversity Plus: LPS Assay (AID 2283079).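 Note: total protein by sulforhodamine B absorbance as a cytotoxicity measure; measured one day after compound addition; fitted in both directions against DMSO so loss or gain of signal counts.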 The settings on record: primary human HUVEC with PBMC. Put shortly:
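Human umbilical vein endothelial cells co-cultured with PBMC (LPS system) were dosed for 24 h. Total protein was stained with 0.1% sulforhodamine B after 10% TCA fixation, read at 560 nm, and fitted bidirectionally against DMSO baseline.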

Read-out in experiment [6]: Interleukin-1 alpha (IL1a), IL1A (gene 3552)
Briefly: BSK_LPS_IL1a: BioMAP Diversity Plus: LPS Assay for Interleukin-1 alpha (IL1a) Biomarker Activity (AID 2283080). To be noted: primary human HUVEC with PBMC; actives raise or lower the signal. Put shortly:
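Human umbilical vein endothelial cells co-cultured with peripheral blood mononuclear cells were LPS-stimulated and exposed to test chemicals for 24 h. IL-1 alpha was quantified by ELISA, with bidirectional curve fitting against DMSO as the negative control and baseline.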

Read-out in experiment [7]: Monocyte Chemoattractant Protein-1 (MCP1), CCL2 (gene 6347)
Kind of experiment: BSK_LPS_MCP1: BioMAP Diversity Plus: LPS Assay for Monocyte Chemoattractant Protein-1 (MCP1) Biomarker Activity (AID 2283081). The settings on record: primary human HUVEC with PBMC; actives raise or lower the signal. In short, it runs like this:
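HUVEC plus PBMC co-culture (human primary cells, LPS system) exposed to test chemical for 24 h; MCP-1 measured by ELISA. Bidirectional curve fitting against DMSO baseline; parallel SRB total-protein staining flags overt cytotoxicity.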

A short description of experiment [8]: BSK_LPS_PGE2: BioMAP Diversity Plus: LPS Assay for Prostaglandin E2 (PGE2) Biomarker Activity (AID 2283082). To be noted: primary human HUVEC with PBMC; actives raise or lower the signal. Put shortly:
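LPS-activated HUVEC/PBMC co-culture; cmpd dosed, 24 h; PGE2 by ELISA; bidirectional fit vs DMSO; SRB (0.1%, TCA-fixed, 560 nm) in parallel plates for overt cytotox.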

Read-out in experiment [9]: Macrophage colony-stimulating factor (MCSF), CSF1 (gene 1435)
Kind of experiment: BSK_LPS_MCSF: BioMAP Diversity Plus: LPS Assay for Macrophage colony-stimulating factor (MCSF) Biomarker Activity (AID 2283083). The settings on record: primary human HUVEC with PBMC; actives raise or lower the signal. Put shortly: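 Human umbilical vein endothelial cells co-cultured with peripheral blood mononuclear cells were exposed to compound for 24 h. M-CSF levels were measured by ELISA, and bidirectional curve fitting used DMSO as the negative control and baseline.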

Read-out in experiment [10]: Tissue Factor, F3 (gene 2152)
Kind of experiment: BSK_LPS_TissueFactor: BioMAP Diversity Plus: LPS Assay for Tissue Factor Biomarker Activity (AID 2283084). The settings on record: primary human HUVEC with PBMC; actives raise or lower the signal. In short, it runs like this:
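Human umbilical vein endothelial cells co-cultured with peripheral blood mononuclear cells were dosed and stimulated with LPS. Cell-surface CD142 was quantified by ELISA at 24 h. Activity was fitted bidirectionally against DMSO baseline.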

Read-out in experiment [11]: Tumor necrosis factor (Homo sapiens) (UniProt P01375)
Briefly: BSK_LPS_TNFa: BioMAP Diversity Plus: LPS Assay for Tumour Necrosis Factor alpha (TNFa) Biomarker Activity (AID 2283085). The settings on record: primary human HUVEC with PBMC; actives raise or lower the signal. In short, it runs like this:
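Read-out is ELISA of TNFa in primary human endothelial cell–PBMC co-cultures at 24 h after compound. Activity in either direction was fitted against DMSO.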

Read-out in experiment [12]: Vascular cell adhesion molecule 1 (VCAM1), VCAM1 (gene 7412)
Briefly: BSK_LPS_VCAM1: BioMAP Diversity Plus: LPS Assay for Vascular cell adhesion molecule 1 (VCAM1) Biomarker Activity (AID 2283086). The settings on record: primary human HUVEC with PBMC; actives raise or lower the signal. In short, it runs like this:
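HUVEC + PBMC co-culture, LPS system; compound 24 h; VCAM-1 by ELISA; bidirectional fit vs DMSO control; parallel SRB (0.1%, TCA-fixed, 560 nm) for cytotoxicity.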

Read-out in a further experiment: CD38, CD38 (gene 952)
Kind of experiment: BSK_SAg_CD38: BioMAP Diversity Plus: SAg Assay for CD38 Biomarker Activity (AID 2283087). To be noted: primary human HUVEC with PBMC; actives raise or lower the signal. In short, it runs like this: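 Human HUVEC plus PBMC co-culture stimulated with superantigen; CD38 measured by ELISA 24 h after chemical dosing. Fluorescence read-out, bidirectional fit against DMSO; cytotoxicity tracked in parallel by SRB and Alamar Blue.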

Read-out in experiment [13]: CD40, CD40 (gene 958)
Briefly: BSK_SAg_CD40: BioMAP Diversity Plus: SAg Assay for CD40 Biomarker Activity (AID 2283088). The settings on record: primary human HUVEC with PBMC; actives raise or lower the signal. Put shortly: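 Human umbilical vein endothelial cells co-cultured with PBMC; CD40 levels measured by ELISA with fluorescence read-out 24 h after chemical dosing. Gain or loss of signal fitted bidirectionally against DMSO baseline.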

Read-out in another experiment: CD69, CD69 (gene 969)
Kind of experiment: BSK_SAg_CD69: BioMAP Diversity Plus: SAg Assay for CD69 Biomarker Activity (AID 2283089). The settings on record: primary human HUVEC with PBMC; actives raise or lower the signal. Put shortly: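 Endothelial/PBMC co-culture; chemical added; 24 h incubation; CD69 ELISA with fluorescence detection; bidirectional fit vs DMSO.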

Read-out in experiment [14]: Monocyte Chemoattractant Protein-1 (MCP1), CCL2 (gene 6347)
Briefly: BSK_SAg_MCP1: BioMAP Diversity Plus: SAg Assay for Monocyte Chemoattractant Protein-1 (MCP1) Biomarker Activity (AID 2283090). To be noted: primary human HUVEC with PBMC; actives raise or lower the signal. In short, it runs like this: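 MCP-1 levels in the endothelial–PBMC SAg co-culture were quantified by ELISA at 24 h post-dosing; both increases and decreases versus DMSO scored. Cytotoxicity monitored by SRB total protein in parallel cultures.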

Read-out in experiment [15]: E-selectin (Homo sapiens) (UniProt P16581)
Kind of experiment: BSK_SAg_Eselectin: BioMAP Diversity Plus: SAg Assay for Eselectin Biomarker Activity (AID 2283091). To be noted: primary human HUVEC with PBMC; actives raise or lower the signal. In short, it runs like this:
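HUVEC co-cultured with PBMC, compound dosed then read at 24 h; E-selectin measured by ELISA. Activity fitted bidirectionally against DMSO as negative control and baseline.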

Read-out in experiment [16]: Monokine induced gamma interferon (MIG), CXCL9 (gene 4283)
Kind of experiment: BSK_SAg_MIG: BioMAP Diversity Plus: SAg Assay for Monokine induced gamma interferon (MIG) Biomarker Activity (AID 2283092). To be noted: primary human HUVEC with PBMC; actives raise or lower the signal. In short, it runs like this: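 Measures CXCL9 protein by ELISA in a human vascular primary-cell co-culture (umbilical vein endothelium with PBMC) 24 h after chemical addition. Activity is scored up or down from the DMSO control.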

A short description of experiment [17]: BSK_SAg_PBMCCytotoxicity: PBMC Cytotoxicity Assessment in the BioMAP Diversity Plus: SAg Assay (AID 2283093).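 For AC50: PBMC superantigen activated with SEB plus TSST-1 one hour after compound addition.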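 Note: PBMC viability measured as Alamar Blue reduction fluorescence at 546/580 nm; fitted both ways against DMSO so a hit may be loss or gain of signal.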 The settings on record: primary human HUVEC with PBMC. Put shortly:
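Compound added to 75,000 PBMC/well for 1 h; SEB and TSST-1 then added at 20 ng/mL final each; 90 h incubation; Alamar Blue 6 h; read 546/580 nm ex/em. Activity fitted bidirectionally relative to DMSO baseline.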

Read-out in experiment [18]: Interleukin-8 (IL8), CXCL8 (gene 3576)
Kind of experiment: BSK_SAg_IL8: BioMAP Diversity Plus: SAg Assay for Interleukin-8 (IL8) Biomarker Activity (AID 2283094). To be noted: primary human HUVEC with PBMC; actives raise or lower the signal. In short, it runs like this:
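ELISA read-out of IL-8 in a primary human vascular co-culture (umbilical vein endothelium plus PBMC), taken 24 h after compound addition. Values derive from bidirectional fits against DMSO negative controls.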

Each structure is given as a SMILES string. Activity calls are given as the source filed them. Rule for the calls: active = hit-call score of the fitted dose curve at least 0.9, where 1 is the maximum; inactive = score below 0.9.

Chain of Tumor necrosis factor (Homo sapiens) (P01375 whole entry, looked up): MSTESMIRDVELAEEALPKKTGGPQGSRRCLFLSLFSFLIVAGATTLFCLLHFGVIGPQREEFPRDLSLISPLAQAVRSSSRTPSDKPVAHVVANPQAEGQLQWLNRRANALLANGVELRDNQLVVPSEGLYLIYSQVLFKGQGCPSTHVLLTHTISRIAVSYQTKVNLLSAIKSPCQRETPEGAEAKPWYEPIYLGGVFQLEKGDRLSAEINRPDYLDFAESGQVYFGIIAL
Chain of E-selectin (Homo sapiens) (P16581 whole entry, looked up): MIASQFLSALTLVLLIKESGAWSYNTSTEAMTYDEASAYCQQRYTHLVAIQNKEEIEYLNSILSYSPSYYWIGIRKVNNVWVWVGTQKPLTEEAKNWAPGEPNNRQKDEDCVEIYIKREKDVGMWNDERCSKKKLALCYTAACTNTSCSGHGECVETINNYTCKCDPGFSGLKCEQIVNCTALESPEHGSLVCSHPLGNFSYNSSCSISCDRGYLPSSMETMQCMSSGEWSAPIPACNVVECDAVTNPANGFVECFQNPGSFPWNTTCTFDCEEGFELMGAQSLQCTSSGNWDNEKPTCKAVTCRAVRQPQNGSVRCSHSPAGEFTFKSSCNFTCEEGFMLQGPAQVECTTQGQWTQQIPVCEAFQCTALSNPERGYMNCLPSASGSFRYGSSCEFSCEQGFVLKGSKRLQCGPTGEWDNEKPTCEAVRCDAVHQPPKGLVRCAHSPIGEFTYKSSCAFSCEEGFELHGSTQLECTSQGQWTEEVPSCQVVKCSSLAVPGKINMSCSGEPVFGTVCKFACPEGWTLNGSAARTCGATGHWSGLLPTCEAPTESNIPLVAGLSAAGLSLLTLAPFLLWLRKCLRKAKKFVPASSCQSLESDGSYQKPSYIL

As to `CC(C)NCC(O)c1ccc(O)c(O)c1` (centres undefined), the outcome in [1] is “inactive”; with CD40, CD40 (gene 958) [2] it was “inactive”; in [3] it was “inactive”; in experiment [4], “inactive”; in [5], “inactive”; in [6], “inactive”. Besides, the outcome in [7] is “inactive”; in experiment [8], “inactive”; in [9], “inactive”; in experiment [10], “inactive”; in experiment [12] it was “inactive”; in the experiment with CD38, CD38 (gene 952), “inactive”. Further, the outcome with CD40, CD40 (gene 958) [13] was “inactive”; in the experiment with CD69, CD69 (gene 969) it was “inactive”; in [14], “inactive”; in experiment [15], “inactive”; in experiment [16], “inactive”; in experiment [18], “inactive”. Further, the AC50 in experiment [11] was 0.262 µM (active); in experiment [17], 13.5 µM (active).
`O=C(O)c1cccnc1`: the outcome is “inactive” in [1]; “inactive” with CD40, CD40 (gene 958) [2]; “inactive” in [3]; “inactive” in experiment [4]; “inactive” in experiment [5]; “inactive” in [6]. The outcome in experiment [7] is “inactive”; in experiment [8], “inactive”; in [9], “inactive”; in [11], “inactive”; in experiment [12] it was “inactive”; with CD38, CD38 (gene 952), “inactive”. Besides, the outcome with CD40, CD40 (gene 958) [13] is “inactive”; with CD69, CD69 (gene 969), “inactive”; in experiment [14], “inactive”; in experiment [15], “inactive”; in [16] it was “inactive”; in [17], “inactive”. The outcome in experiment [18] was inactive.
For `O=C(O)CN(CC(=O)O)CC(=O)O`, the outcome in experiment [1] was “inactive”; in the experiment with CD40, CD40 (gene 958) [2], “inactive”; in experiment [3], “inactive”; in experiment [4], “inactive”; in [5], “inactive”; in experiment [6], “inactive”. The outcome in experiment [7], in experiment [8], in experiment [9], in experiment [10], in experiment [11] and in experiment [12] was inactive. Besides, the outcome in the experiment with CD38, CD38 (gene 952) is “inactive”; in the experiment with CD40, CD40 (gene 958) [13], “inactive”; with CD69, CD69 (gene 969) it was “inactive”; in experiment [14] it was “inactive”; in experiment [15], “inactive”; in [16], “inactive”. Further, the outcome in experiment [17] and in [18] was inactive.
